# Pf Dd2 inh: qHTS Primary assay for Inhibitors of Plasmodium falciparum Dd2 growth in vitro; Potency, µM (doses to about 28.9 µM), for the others: top-dose activity, negative = inhibition, most hits filed as inhibitors; hit rate 4.3% among 120,000; P. falciparum Dd2 growth, SYBR Green, 72 h; active = well fitted inhibition curve with a large enough effect;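 note: plate controls were DMSO vehicle for no effect and reference drug for full effect; nearly all actives have a fitted effect of over 65% in size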
#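 Infected erythrocytes (Dd2, 0.3% parasitemia, 2.5% hematocrit final) are added to compound in RPMI-1640/Albumax II medium, grown 72 h at 37C in low oxygen, then lysed with saponin/Triton-X containing SYBR Green and read by fluorescence.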
# Active calls of the source: *; i = inactive; [ ] = another dose, or the depositor's remark. Only a selection was taken, and hits are over-represented in it overall. Potency is the fitted concentration of half-maximal effect.
SMILES,Pf Dd2 inh
CCNC(=O)NC[C@H]1C[C@@H]2CCN1C[C@@H]2c1cc(-c2ccccc2)nc(C)n1,-9%[44.1 µM]
COCCn1ncc(N2CCC(NC(=O)c3ccc(C(C)C)cc3)CC2)cc1=O,-6%
COc1ccc(F)c(-c2nc(COc3ccc(-n4cnnc4)cc3)c(C)o2)c1,-18%
COc1ccc(-c2nnc([C@H]3CCN(Cc4cccc(C#N)c4)C3)o2)cc1,14µM*
O=C1Nc2ccc(/C=C/c3ccccc3)cc2C(=O)N2C[C@H](O)C[C@@H]12,-19%[44.1 µM]
Cc1ccc(-n2c(=O)c3cccnc3n2CC(=O)Nc2cc(C)cc(C)c2)cc1,-11%
COc1cc2c(cc1OCC1CC1)NC(=O)C21CCN(c2ncc(F)cn2)CC1,i
CN1C(=O)COC[C@@H]1[C@H](O)c1ccc(NC(=O)C2CCC2)cc1,i
O=C(NC1CCCN(c2cc(N3CCCC3)ncn2)C1)c1ccsc1 (stereo not drawn),-14%[5.79 µM]
O=C(NCc1cccs1)c1nc(-c2ccc(F)cc2)c2cnccn12,4µM*
CCOC(=O)c1cnc2cc(C(F)(F)F)ccc2c1Nc1cc(C)ccc1OC,9%
CCN(Cc1ccccc1)S(=O)(=O)c1ccc2[nH]c3c(c2c1)CCCCC3,13µM*
O=C1CC2CCN(Cc3ccc(F)cc3)CC2CCN1 (stereo not drawn),4%[44.1 µM]
CC(=O)NCCCC(=O)N1CCN(C2CCNCC2)C(=O)C1,40%
COc1ccc(NC(=O)Cn2c(C)cc3nc4n(c(=O)c32)CCCCC4)cc1OC,-6%
Cc1cnc(CCNC(=O)NC(C)C)n1C1CC1,-17%
Cc1nnc(-c2cc(N3CCN(c4ccccn4)CC3)ccn2)n1C(C)C,-4%[44.1 µM]
COC1CN(c2cccc(F)c2)C12CCN(C(=O)CC1CCCCC1)CC2 (stereo not drawn),8.9µM*
c1cc(-c2nc(C3CCOCC3)nn2CC2COCCO2)[nH]n1 (stereo not drawn),4%
Cn1nccc1C(=O)N1CCc2c(n(CCOc3ccccc3)n(-c3ccccc3)c2=O)C1,5%
O=C(c1ccc2c(c1)N(Cc1ccccc1F)C(=O)c1ccccc1S2=O)N1CCOCC1 (stereo not drawn),-20%
O=c1c2c(n(Cc3cccnc3)n1-c1ccccc1)CN(CC1CC1)CC2,i
CC1(C)CN(S(=O)(=O)N2CCCC2)CC1c1ccccc1 (stereo not drawn),-13%
CCNC(=O)[C@@H]1C[C@H](NC(=O)c2ccc(OC)o2)CN1Cc1nc(C)no1,0%
Cc1nc(-c2cccs2)cc([C@H]2CN3CC[C@H]2C[C@@H]3COC(=O)Nc2cccc(C(F)(F)F)c2)n1,7.9µM*
SMILES,Pf Dd2 inh
COc1cc(OC)cc(C(=O)N2CCCN(C)c3ccccc32)c1,-14%
NC(=O)c1ccc(-c2nc3c([nH]2)CN(c2ncnc4ccsc24)CC3)cc1,10µM*
Cn1cccc1CN1CCC2(C1)C(=O)N(Cc1ccccc1)c1ccccc12 (stereo not drawn),-2%
CO[C@H]1C(=O)N(C(C)C)[C@H]1C1CCN(C(=O)C2CC2)CC1,29%
COc1ccc(-c2nc(C3CC(=O)N(C4CCCCC4)C3)no2)cc1 (stereo not drawn),61%
COc1cc(C2c3c(-c4cc(C)ccc4O)n[nH]c3C(=O)N2CCCO)ccc1OCCC(C)C (stereo not drawn),3.2µM*
CNC(=O)[C@H]1C[C@H](Oc2ccccc2)CN1S(=O)(=O)c1cccc(OC)c1,12%
CC(NC(=O)c1coc(COc2ccc(F)cc2Cl)n1)c1cnn(C)c1 (stereo not drawn),-21%
O=C(Cn1c(-c2cccs2)cc2ccccc21)N1CCN(c2ccc(Cl)cc2)CC1,8%
NC(=O)[C@@H]1C[C@@H](O)[C@H](O)[C@@H]2NC(=S)N(CC3CCCCC3)[C@@H]21,12%[44.1 µM]
CC(=O)N1Cc2ccccc2OC2(CCN(C(=O)CCc3c[nH]c4ccccc34)CC2)C1,-27%
CN(C)C(=O)N1CCC2(CC1)CN(C(=O)CCc1c[nH]c3ccccc13)Cc1ccccc1O2,5µM*
Cc1ccc(C(=O)NC[C@H]2C[C@@H]3CCN2C[C@@H]3c2cc(-c3ccccc3Br)nc(C)n2)cc1,-9%
O=C(c1ccc2c(c1)N(Cc1ccccc1F)C(=O)c1ccccc1S2=O)N1CCC(Cc2ccccc2)CC1 (stereo not drawn),-3%
O=C(C1CCOC1)N1CC(Oc2ccc(-c3nc(-c4ccccc4)no3)cc2)C1 (stereo not drawn),-19%[5.79 µM]
CC(=O)N1CC2(Cc3ccccc31)CN(C(=O)NC1CCCC1)C2,4%[44.1 µM]
CC(C)CCN1CCC(N2CCN(C(=O)c3ccccc3Br)CC2)C1=O (stereo not drawn),-15%
O=C1NC2(CCCN(Cc3ccccc3)C2)Oc2ccccc21 (stereo not drawn),13µM*
CCC(C)NC(=O)c1ccc2c(c1)sc1nc(-c3ccc(OC)cc3)cn12 (stereo not drawn),-15%
Cn1nc(-c2cccs2)cc1[C@H]1CN2CC[C@H]1C[C@@H]2COC(=O)Nc1cccc(C(F)(F)F)c1,-8%
CCOC(=O)c1c(C)[nH]c(CCC(=O)NCCCN2CCN(c3ccccc3F)CC2)c1C,11µM*
CC(CNC(=O)Cn1c(-c2cccs2)cc2ccccc21)c1ccccc1 (stereo not drawn),11µM*
COc1ccc(NC(=O)c2sc3nc4c(c(-c5ccc(OC)cc5)c3c2N)C(=O)CC(C)(C)C4)cc1,1µM*
CC1(c2ccccc2)CCCN(c2cncc(C(=O)N3CCOCC3)n2)C1 (stereo not drawn),11µM*
Cc1ccc(-n2c(SCC(=O)Nc3cccc(Cl)c3)nc3n[nH]c(C)c3c2=N)cc1,13µM*
SMILES,Pf Dd2 inh
CCOC(=O)c1ccc(NC(=O)Nc2cc3c(cc2N2CCCC2)n(C)c(=O)n3C)cc1,i
C#CCNC(=O)c1nc(-c2ccc(Cl)nc2)c2ccccn12,-26%
CCc1nc2c(c(-c3ccc(Cl)cc3)n1)CN([S+](=O)([O-])c1ccc(C)cc1)CC2,i
COc1cccc(C(=O)N2CCC3(CC2)N=C(c2ccc(Br)cc2)NO3)c1,7.9µM*
C=Cc1ccc(Cn2c(C)c(CNCc3ccccc3C)c(C(=O)O)c2C)cc1,2%
Cc1ccc(CNCc2c(C(=O)O)n(Cc3ccc(C)cc3)c3cc(C)ccc23)cc1,-13%
CC(C)CN1C(=O)c2cccn2CC1C(=O)N1CCN(Cc2ccc3c(c2)OCO3)CC1 (stereo not drawn),-24%
COc1ccc(C(=O)NC(C(=O)NC2CC2)C2CCN(C(C)=O)CC2)cc1 (stereo not drawn),3%
COc1ccc(C(=O)NC2CCN(c3cc(-c4cccs4)[nH]n3)CC2)cc1,-4%
COc1ccc(C(=O)N[C@@H]2CN(C3CCOCC3)C[C@H]2CN(C)C)c(C)c1,-3%
Cc1cnc(CCNC(=O)NCc2ccccc2)n1C1CCC1,-11%
CCn1ncc(N2CCC(NC(=O)C(C)(C)C)CC2)cc1=O,1%
O=C(c1cc(-c2cccc(C(F)(F)F)c2)c2nncn2n1)N1CCOCC1,15%
O=C1NC2(CCNCC2)C(=O)N1CCCc1cccnc1,-3%
CCc1cccc(C)c1NC(=O)CN1C(=O)NC(c2ccc(Cl)cc2)C2=C1COC2=O (stereo not drawn),-2%
CN(C)c1ccc(CN2CCC3(C2)NC(=O)c2ccccc2O3)cc1 (stereo not drawn),i
c1cc2nncn2nc1NC1CCCC1,-5%
N#Cc1ccc(C(=O)N2CCOCCNC(=O)[C@@H]3CCC[C@@H]32)cc1,23%
Cn1cnc2cc(-c3cccc4[nH]ccc34)cc(C(=O)NCc3cccnc3)c21,i

# Screens: PubChem BioAssay, National Center for Advancing Translational Sciences (NCATS)
